Test results: PubChem BioAssay

These compounds were tested against Dihydroorotate dehydrogenase (quinone), mitochondrial (Plasmodium falciparum (isolate 3D7)) (UniProt Q08210) (assay: inhibition of P. falciparum DHODH – biochemical, C-terminal His tag, absorbance 600 nm, primary screen (AID 1175;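 note: recombinant parasite enzyme with a five histidine tag at its C terminus; test concentration not given here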)). Details: PfDHODH enzyme, DCIP absorbance 600 nm; higher = more signal, called active from +8 up or from −8 down.
Dihydroorotate dehydrogenase (quinone), mitochondrial (Plasmodium falciparum (isolate 3D7)), sequence (Q08210 whole entry, looked up): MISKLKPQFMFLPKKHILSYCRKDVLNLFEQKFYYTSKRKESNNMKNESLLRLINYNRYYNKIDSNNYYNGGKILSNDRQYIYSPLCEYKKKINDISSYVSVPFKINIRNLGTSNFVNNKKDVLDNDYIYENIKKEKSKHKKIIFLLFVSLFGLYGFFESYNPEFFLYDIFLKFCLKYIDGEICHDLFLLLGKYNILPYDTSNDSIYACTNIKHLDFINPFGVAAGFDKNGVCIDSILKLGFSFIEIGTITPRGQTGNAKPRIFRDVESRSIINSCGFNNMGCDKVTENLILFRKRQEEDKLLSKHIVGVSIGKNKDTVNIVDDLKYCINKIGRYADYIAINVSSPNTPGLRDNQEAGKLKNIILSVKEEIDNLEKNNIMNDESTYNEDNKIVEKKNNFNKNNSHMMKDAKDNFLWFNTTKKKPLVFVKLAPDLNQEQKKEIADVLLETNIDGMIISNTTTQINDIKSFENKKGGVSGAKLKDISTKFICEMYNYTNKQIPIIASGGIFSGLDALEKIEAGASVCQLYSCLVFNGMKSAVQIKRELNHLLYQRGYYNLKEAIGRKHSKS

Composite z-score, inactive:
O=C1OCCC/C=C\[C@H]2OC34C=CCN(Cc5ccccc5)C(=O)[C@H]3N(CCCCCO)C(=O)[C@@H]4C12 (stereo partly drawn) -0.279
CO[C@H]1O[C@H](CO)[C@@H](OC(=O)Nc2ccc(C(F)(F)F)cc2)[C@H](OC(=O)Nc2ccccc2-c2ccccc2)[C@H]1OC(=O)Nc1ccccc1-c1ccccc1 -0.132
COCCOC(=O)N1C(=O)[C@@]2(c3cc(C#CCCO)ccc31)[C@H](C(=O)N1CCN(c3ncccn3)CC1)[C@H]1C(=O)O[C@H](c3ccccc3)[C@H](c3ccccc3)N1[C@@H]2c1ccc(O)cc1 -1.22
[N-]=[N+]=NCc1ccccc1[C@H]1OC(c2ccc(OCCCO)cc2)=N[C@@]1(Cc1ccccc1)C(=O)N1CCOCC1 0.222
C=CCC(OC(C)=O)[C@@H]1[C@@H](N(Cc2ccc(-c3ccccc3)cc2)C(=O)c2ccc(C)cc2)c2cc(OCCCO)ccc2N1C(=O)c1ccc2ccccc2c1 (stereo partly drawn) -1.55
CCCCC(O)C1C=CC2C(=O)N(C)C(=O)C2N1Nc1ccccc1 (stereo not drawn) 0.957
COCCOC(=O)N1C(=O)[C@@]2(c3cc(C#CCC(C(=O)OC)C(=O)OC)ccc31)[C@H](C(=O)N1CCCCCCC1)[C@H]1C(=O)O[C@H](c3ccccc3)[C@H](c3ccccc3)N1[C@@H]2c1ccccc1OCCO 0.256
COC(=O)[C@@]1(Cc2ccccc2)[C@H]2c3cc(C(=O)N4CCCC4)n(Cc4ccc(C(F)(F)F)nc4)c3C[C@H]2CN1C(=O)c1ccccc1 -0.559
